Screening results deposited in PubChem by several laboratories.
HSP90 inh: inhibitors of HSP90 luciferase refolding in rabbit reticulocyte lysate | luciferase refolding luminescence, 3 h | inhibition, % at 5.6 µM | 290,000 compounds, 0.91% hits;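 active means inhibition above the screen-wide mean plus 3 SD, computed separately per campaign, cut at about 16% in these data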;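 further: inhibitors lower the luminescence because luciferase stays unfolded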
SENP8 block-1: blocks the human protease SENP8 | Q96LD8 | purified SENP8, Z-RLRGG-aminoluciferin cleavage, luminescence | 330,000 compounds, 1.2% hits | inhibition, % at 10 µM; in the data active means inhibition above about 50%
SENP8 block-2: SENP8 (human) protease inhibition; Q96LD8; recombinant SENP8, Nedd8 substrate fluorescence; inhibition, % at 20 µM; 360,000 compounds, 0.64% hits; AID 602440; in the data active means inhibition mostly above about 40%, no sharp cut-off; inactive means mostly below about 27%
SENP7 inh: inhibitors of human SENP7 protease. Q9BQF6. recombinant SENP7, Z-RLRGG-aminoluciferin luminescence, 40 min. inhibition, % at 5 µM. 330,000 compounds, 1.5% hits;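 active means inhibition above about 50% at the single test dose, limit read from the data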
SENP6 inh: blocks the human protease SENP6. Recombinant SENP6 catalytic domain, aminoluciferin luminescence. AID 2599. Q9GZR1. 330,000 compounds, 1.8% hits. inhibition, % at 10 µM;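 active means inhibition above about 50% at the single tested dose, limit read from the data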
Target sequence (Q9GZR1 628-1112 limits assumed): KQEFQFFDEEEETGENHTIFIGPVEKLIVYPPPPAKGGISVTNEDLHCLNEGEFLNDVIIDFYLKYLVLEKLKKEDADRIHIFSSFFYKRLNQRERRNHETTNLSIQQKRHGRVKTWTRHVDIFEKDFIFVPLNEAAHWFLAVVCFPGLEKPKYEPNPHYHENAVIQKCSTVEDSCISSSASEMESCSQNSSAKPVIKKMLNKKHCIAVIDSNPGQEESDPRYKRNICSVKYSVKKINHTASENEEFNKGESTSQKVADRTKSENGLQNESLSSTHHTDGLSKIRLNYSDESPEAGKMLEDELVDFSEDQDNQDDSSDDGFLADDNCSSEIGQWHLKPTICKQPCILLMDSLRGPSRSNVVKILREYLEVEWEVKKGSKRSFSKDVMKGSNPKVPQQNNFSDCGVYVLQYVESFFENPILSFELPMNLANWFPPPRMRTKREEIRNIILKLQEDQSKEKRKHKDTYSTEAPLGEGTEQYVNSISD
Hits are given with their value. Shown are actives, neighbours in structure and some others; about 2.8% of the full set was active somewhere.

What do the screens show for `CCCC(=O)Nc1ccc(Cl)c(NC(=O)c2ccco2)c1`?
HSP90 inh: inactive; SENP8 block-1: inactive; SENP8 block-2: inactive; SENP7 inh: inactive; SENP6 inh: inactive

What do the screens show for `COc1cc(N=Nc2ccc(Br)cc2)cc(C=O)c1O`?
SENP8 block-2: 44

How did CCCCCCC(=O)Nc1nc(C)c(-c2csc(Nc3cc(Cl)ccc3C)n2)s1 do in these assays?
HSP90 inh: inactive; SENP8 block-1: inactive; SENP8 block-2: inactive; SENP7 inh: inactive; SENP6 inh: inactive

Results for COc1ccc2nc(C3CCCCC3)nc(C3CCCCC3)c2c1 ?
SENP8 block-1: inactive; SENP8 block-2: inactive; SENP7 inh: inactive; SENP6 inh: inactive

What do the screens show for `COc1ccccc1CC(=O)N1CCCc2cc(C)ccc21`?
HSP90 inh: inactive; SENP8 block-1: inactive; SENP8 block-2: inactive; SENP7 inh: inactive; SENP6 inh: inactive

How did O=C1/C(=C/c2ccc(Br)cc2)Oc2cc(O)ccc21 do in these assays?
HSP90 inh: inactive; SENP8 block-1: 53.1; SENP8 block-2: inactive; SENP7 inh: inactive; SENP6 inh: 56.1

What do the screens show for `COc1ccc(OC)c(NC(=O)c2nc3ccccc3s2)c1`?
HSP90 inh: inactive; SENP8 block-1: inactive; SENP8 block-2: inactive; SENP7 inh: inactive; SENP6 inh: inactive

How did Oc1cccc(N2Cc3ccccc3C2)c1 do in these assays?
HSP90 inh: inactive; SENP8 block-1: inactive; SENP8 block-2: inactive; SENP7 inh: inactive; SENP6 inh: inactive

What do the screens show for `Cc1nn(-c2ccccn2)c2c1C(=O)C(Br)CC2` (stereo unspecified)?
HSP90 inh: inactive; SENP8 block-2: 66

How did CCC(N=c1cc(-c2ccc(OC)c(OC)c2)oc2ccc(C)cc12)C(=O)O (stereo unspecified) do in these assays?
HSP90 inh: inactive; SENP8 block-1: inactive; SENP8 block-2: inactive; SENP7 inh: inactive; SENP6 inh: inactive

Results for O=C(O)c1ccc(N=Nc2c(O)[nH]c3ccc(Br)cc23)cc1 ?
HSP90 inh: 18; SENP8 block-1: 69; SENP8 block-2: inactive; SENP7 inh: 62; SENP6 inh: 57

How did CC(=O)Nc1ccc(-c2nc3ccccc3c(=O)o2)cc1 do in these assays?
HSP90 inh: inactive; SENP8 block-1: inactive; SENP8 block-2: inactive; SENP7 inh: inactive; SENP6 inh: inactive

How did COc1cccc(-c2cc(C(F)(F)F)c3c(N)c(C#N)sc3n2)c1 do in these assays?
HSP90 inh: inactive; SENP8 block-1: inactive; SENP7 inh: 86; SENP6 inh: inactive

How did O=C(O)CSc1nnc2n(-c3ccccc3)c(=O)c3ccccc3n12 do in these assays?
HSP90 inh: inactive; SENP8 block-1: inactive; SENP8 block-2: inactive; SENP7 inh: inactive; SENP6 inh: inactive

Results for Nc1c(C(=O)NCc2ccco2)c2nc3ccccc3nc2n1CCc1ccc(F)cc1 ?
HSP90 inh: inactive; SENP8 block-1: 58; SENP8 block-2: inactive; SENP7 inh: inactive; SENP6 inh: 67

How did Cc1csc2nc(CNC(=O)c3cccc(C(F)(F)F)c3)cn12 do in these assays?
HSP90 inh: inactive; SENP8 block-1: inactive; SENP8 block-2: inactive; SENP7 inh: inactive; SENP6 inh: inactive

What do the screens show for `Cc1ccc(/C=N/n2c(C)nc3ccccc3c2=O)s1`?
HSP90 inh: inactive; SENP8 block-1: inactive; SENP7 inh: inactive; SENP6 inh: inactive

Results for Cc1cccc(C(=O)NCC(=O)OCC(=O)N2CCc3ccccc32)c1 ?
HSP90 inh: inactive; SENP8 block-1: inactive; SENP8 block-2: inactive; SENP7 inh: inactive; SENP6 inh: inactive

What do the screens show for `COC1C=CC=C(C)C(=O)NC2=CC(=O)C(N)=C(CC(C)CC(OC)C(O)C(C)C=C(C)C1OC(N)=O)C2=O` (stereo unspecified)?
SENP8 block-2: 57.2

How did O=C(CCC1CCCCC1)Nc1cccnc1 do in these assays?
HSP90 inh: inactive; SENP8 block-1: inactive; SENP8 block-2: 36; SENP7 inh: inactive; SENP6 inh: inactive

Results for Cc1ccc(C(=O)N2NC(c3ccc(F)cc3)C3C(=O)N(c4ccc(C)cc4)C(=O)C32)cc1 (stereo unspecified) ?
HSP90 inh: inactive; SENP8 block-1: inactive; SENP8 block-2: inactive; SENP7 inh: inactive; SENP6 inh: inactive

What do the screens show for `Cc1cc(C(=O)NNC(=O)C(C)NS(=O)(=O)c2ccccc2F)c(C)o1` (stereo unspecified)?
SENP8 block-1: inactive; SENP8 block-2: inactive; SENP7 inh: inactive; SENP6 inh: inactive

How did CCOc1cccc(CNc2ccc(O)cc2)c1OCc1ccc(Cl)cc1Cl do in these assays?
HSP90 inh: inactive; SENP8 block-1: inactive; SENP8 block-2: 68.9; SENP7 inh: inactive; SENP6 inh: inactive

How did C[C@]12C=CC(=O)C=C1CC[C@@H]1C2=CC[C@]2(C)[C@@H](C(=O)CN3CCN(c4cc(N5CCCC5)nc(N5CCCC5)n4)CC3)CC[C@@H]12 do in these assays?
SENP8 block-1: 76; SENP8 block-2: inactive; SENP7 inh: inactive; SENP6 inh: 64

What do the screens show for `NC1=C(Cl)C(=O)c2ccc(S(N)(=O)=O)cc2C1=O`?
SENP8 block-2: 96

Results for c1ccc(-c2cc3cc4c(cc3cn2)OCO4)cc1 ?
SENP8 block-1: 80; SENP8 block-2: inactive; SENP7 inh: 90; SENP6 inh: 86

Results for CCC(=O)Nc1ccc(NC(=O)CSc2nnc(-c3ccco3)n2C)cc1 ?
HSP90 inh: inactive; SENP8 block-1: inactive; SENP8 block-2: inactive; SENP7 inh: inactive; SENP6 inh: inactive

How did O=C(CCNS(=O)(=O)c1ccc(Br)cc1)NCCc1ccc(Cl)cc1 do in these assays?
HSP90 inh: inactive; SENP8 block-1: inactive; SENP8 block-2: inactive; SENP7 inh: inactive; SENP6 inh: inactive

How did N=C1CCC(=N)c2c1c(O)c1ccccc1c2O do in these assays?
HSP90 inh: inactive; SENP8 block-1: inactive; SENP8 block-2: 89; SENP7 inh: inactive; SENP6 inh: 63

How did O=C(NNc1ccc([N+](=O)[O-])cn1)Nc1ccc(N=Nc2ccccc2)cc1 do in these assays?
SENP8 block-2: 48.1

Results for CCc1ccc(NC(=O)c2ccc3ncsc3c2)cc1 ?
HSP90 inh: inactive

What do the screens show for `Cc1ccc(C(=O)NCc2ccc3c(c2)OCO3)cc1`?
HSP90 inh: inactive; SENP8 block-1: inactive; SENP8 block-2: inactive; SENP7 inh: inactive; SENP6 inh: inactive

What do the screens show for `C=CCN1C=C2C(=O)C(C)(OC(=O)c3cnc4ccccc4n3)C(=O)C=C2C=C1/C=C/COC` (stereo unspecified)?
SENP8 block-1: inactive; SENP8 block-2: inactive; SENP7 inh: inactive; SENP6 inh: inactive

How did CCC(=O)NC(c1cccs1)c1cc([N+](=O)[O-])c2cccnc2c1O (stereo unspecified) do in these assays?
HSP90 inh: inactive; SENP8 block-1: inactive; SENP8 block-2: 66.1; SENP7 inh: inactive; SENP6 inh: inactive

Results for COC(=O)c1ccccc1NC(=O)COC(=O)c1ccccc1N=Nc1ccc(N(C)C)cc1 ?
HSP90 inh: inactive; SENP8 block-1: inactive; SENP8 block-2: 42; SENP7 inh: inactive; SENP6 inh: inactive

What do the screens show for `Cc1ccc(OC(=O)c2cccc([N+](=O)[O-])c2)c(-n2nc3ccccc3n2)c1`?
HSP90 inh: inactive; SENP8 block-1: 87; SENP8 block-2: inactive; SENP7 inh: 90; SENP6 inh: 93

What do the screens show for `CCOC(=O)N=Nc1c2ccccc2c2nc3no[nH]c3nc12`?
HSP90 inh: inactive; SENP8 block-1: inactive; SENP8 block-2: 94; SENP7 inh: inactive; SENP6 inh: 62
